Results taken from PubChem BioAssay AID488969 (Vanderbilt High Throughput Screening Facility, 2010).
Over roughly 110,000 compounds, “z-score” has its median near -0.1; the highest 2% begin near 2. The list comes from a sample in which the highest values are over-represented; it also holds similar structures and randomly drawn compounds. Active and inactive are the calls of the source.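 How the source made its calls: active means z-score in the third read window above 3 or below -3; inactive means the rest.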

biological target: Metabotropic glutamate receptor 8 (Rattus norvegicus) (UniProt P70579); assay: mGluR8 Gi/Go-coupled signaling modulation – cell-based, rat, thallium flux, HTS, primary screen (AID 488969); conditions: HEK293 rat mGluR8, GIRK (G protein-gated inwardly rectifying potassium channel) thallium flux, FluoZin2; at 10 µM; stronger effect = higher value; submaximal glutamate (EC20) added with thallium
Sequence (P70579 whole entry, looked up): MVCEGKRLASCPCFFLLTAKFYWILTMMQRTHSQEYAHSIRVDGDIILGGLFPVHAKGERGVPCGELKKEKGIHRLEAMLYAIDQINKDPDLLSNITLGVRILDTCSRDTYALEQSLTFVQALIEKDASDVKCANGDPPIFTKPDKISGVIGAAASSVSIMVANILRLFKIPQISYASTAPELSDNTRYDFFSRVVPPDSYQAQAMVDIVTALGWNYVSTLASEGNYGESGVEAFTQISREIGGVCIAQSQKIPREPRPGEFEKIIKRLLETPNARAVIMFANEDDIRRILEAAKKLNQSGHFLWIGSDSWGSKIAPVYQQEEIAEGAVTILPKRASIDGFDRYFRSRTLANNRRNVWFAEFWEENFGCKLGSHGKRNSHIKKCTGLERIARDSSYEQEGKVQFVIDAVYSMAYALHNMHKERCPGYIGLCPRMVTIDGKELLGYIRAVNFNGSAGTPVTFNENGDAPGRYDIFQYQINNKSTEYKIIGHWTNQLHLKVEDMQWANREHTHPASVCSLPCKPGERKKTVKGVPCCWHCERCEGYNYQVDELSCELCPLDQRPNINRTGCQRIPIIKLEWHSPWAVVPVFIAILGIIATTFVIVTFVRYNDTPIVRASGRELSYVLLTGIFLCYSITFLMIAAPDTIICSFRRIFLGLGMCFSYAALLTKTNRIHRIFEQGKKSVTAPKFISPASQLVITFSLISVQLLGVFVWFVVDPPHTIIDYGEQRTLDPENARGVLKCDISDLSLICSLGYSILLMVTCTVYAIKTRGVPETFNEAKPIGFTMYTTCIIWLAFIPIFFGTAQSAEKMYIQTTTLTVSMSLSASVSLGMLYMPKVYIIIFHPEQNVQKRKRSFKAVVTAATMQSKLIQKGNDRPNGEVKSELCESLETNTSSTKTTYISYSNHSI

Structure (SMILES)	z-score
CCOc1ccc(N=CC2=C(O)CC(C)(C)CC2=O)cc1	0.649
Cn1c(C(=O)NCCCN2CCN(c3ccccc3F)CC2)cc2c(=O)[nH]c3ccccc3c21	-0.0771
O=C(Nc1cc(Cl)ccc1Oc1ccccc1)c1ccc(F)cc1	-0.256
CCC(C)[C@H](NC(=O)Nc1ccc2c(c1)OCCO2)C(=O)O (stereo partly drawn)	-0.196
O=C(Nc1nnc(-c2ccccn2)o1)c1cccc(Br)c1	0.334
O=C(CCn1c(=O)sc2ccccc21)Nc1ccon1	-0.246
C=CCn1c(SCN2C(=O)c3ccccc3C2=O)nc2ccc(Cl)cc2c1=O	12.6 (active)
CN(C1CCCCC1)S(=O)(=O)c1ccc(NC(=O)C2CCCCC2)cc1	-0.089
O=C(Nc1ccccc1N1CCCC1)c1ccco1	-0.0103
Cc1noc(C)c1C(=O)N1CCN(C(=O)c2sc3cc(Cl)ccc3c2Cl)CC1	-0.676
CCOC(=O)Nc1ccc([N+](=O)[O-])cc1C	0.0184
Cc1ccccc1CN1C2=NCCCN2c2ccccc21	3.26 (active)
COC1CCCCC1Nc1cc(C)cc(C)c1 (stereo not drawn)	-0.0687
Cc1[nH]c2ccccc2c1CN1CCc2ccccc2C1	3.72 (active)
Cc1ccc(C(=O)NC(=S)NNS(=O)(=O)c2ccc(C)cc2)cc1	0.234
CC(=O)N(Cc1ccc(F)cc1)C1=C(NCCc2ccccc2)C(=O)c2ccccc2C1=O	1.71e-05
Cc1ccc(NC(=O)c2cc(N3C(=O)C=CC3=O)ccc2Cl)cc1C	-0.0892
CCn1c(SCc2ccc(Cl)cc2Cl)nc2nc3c(cc2c1=O)CCCC3	-0.163
O=C1CC(N2CCC(O)(c3ccc(Cl)cc3)CC2)C(=O)N1 (stereo not drawn)	0.198
C=CCn1c(=N)n(CC(=O)OCC)c2ccccc21	0.534
COc1ccc(-c2cc(-n3c(C(F)(F)F)nc4ccccc43)n(CCC#N)n2)cc1	-0.215
Fc1ccc(/C=N/NC(=S)Nc2ccc(Cl)cc2)cc1F	6.19 (active)
Cc1ccc(NS(=O)(=O)c2ccc3c(c2)C(=O)c2ccccc2C3=O)c(C)c1	-0.0521
COc1ccc(OC)c(/C(O)=C/C(=O)C(=O)Nc2cc(C)cc(C)c2)c1	0.571
CC(C)Cn1c(=O)c(C2=NS(=O)(=O)c3ccccc3N2)c(O)c2ccccc21	5.83 (active)

Structure (SMILES)	z-score
O=C(Cc1cccs1)Nc1cccnc1	3.36 (active)
O=C(Nc1ccccc1)Nc1ccccn1	0.139
COc1cc2cc(C(N)=O)c(N)nc2cc1OC	-0.0702
COc1ccc(S(=O)(=O)N2CCN(C3Cc4ccccc4C3)CC2)cc1	-0.439
CC(C)C1Cc2c(sc3c2c(=O)n(Cc2ccccc2)c2nncn32)CO1 (stereo not drawn)	-3.44 (active)
S=C(NCC1CCCO1)Nc1ccc(Cl)cc1 (stereo not drawn)	0.0149
CCOC(=O)N1CCN(C(=O)C2CC(c3cc(OC)ccc3OC)=NO2)CC1 (stereo not drawn)	-0.594
CC(C)N1C(=S)SC(C)(C)C1NO (stereo not drawn)	-0.154
Cc1cccc(OCC(O)CN2C(C)(C)CC(O)CC2(C)C)c1C (stereo not drawn)	1.1
Nc1cc(=O)[nH]c(SCC(=O)Nc2cccc(Cl)c2)n1	0.151
O=C(/C=C/c1ccccc1)c1cc(Br)ccc(=O)c1O	14 (active)
CCN(CC)C(=S)NC(=O)c1ccc(Cl)cc1Cl	2.95
Cc1cccc(NC(=O)CSc2nc3ccc(NC(=O)CSc4nnnn4-c4ccccc4)cc3s2)c1C	0.181
N#Cc1nc(Cc2ccccc2)oc1N1CCN(c2cccc(Cl)c2)CC1	0.287
Cc1ccnc(NC(=S)NC(=O)c2ccco2)c1	2
COc1cccc(-c2nnc(Nc3nc4c(F)cccc4s3)o2)c1	17.4 (active)
COc1ccc(C(=O)NNC(=S)NC(=O)c2cc(-c3ccccc3)nc3ccccc23)cc1	2.35
O=C(CN1C(=O)C2CC=CCC2C1=O)Nc1nnc(SCc2ccc(Cl)cc2)s1 (stereo not drawn)	-0.31
COc1cc(CNc2ccc(CNc3ncn[nH]3)cc2)ccc1OCc1ccccc1	-0.026
OC(CCN1CCOCC1)(c1ccc(Cl)cc1)C1CCCCC1 (stereo not drawn)	-0.807
CC(=O)C1C(c2ccccc2)c2c(n[nH]c2C)CC1(C)O (stereo not drawn)	0.241
Cc1cccc(N=C2NC(=O)/C(=C/C=C/c3ccco3)S2)c1	0.7
CNC(=S)N(Cc1ccc2c(c1)OCO2)C1CC(=O)N(c2ccc(F)cc2)C1=O (stereo not drawn)	0.0865
COc1cccc(-n2c(=O)[nH]cc(C(=O)Nc3ccc(NC(C)=O)cc3)c2=O)c1	-0.503
CN(C)/C=N/c1c(C#N)cnn1-c1ncnc2sc(-c3ccccc3)cc12	0.831

Structure (SMILES)	z-score
O=C(NNc1nc2ccccc2s1)c1ccc(F)cc1	0.186
CCOC(=O)C1=C(C)OC(N)=C(C#N)C1c1cc(F)ccc1F (stereo not drawn)	-2.09
CC(C)OC(=O)c1c(NC(=O)c2ccco2)sc2c1CCCCC2	-0.501
COc1ccc(NC(=S)Nc2cccc3cnccc23)cc1	-0.198
CCOc1cc(C(=S)N2CCC(O)CC2)ccc1OS(=O)(=O)c1ccc(Br)cc1	0.875
CCCN(CCC)CCCNC(=O)c1cc2c(=O)n(C)c3ccccc3c2n1C	4 (active)
Cc1cccc(NC(=S)NNC(=O)c2csc3c2CCCC3)c1	14 (active)
COc1ccc(/C=N/Nc2cc(C)nc(NS(=O)(=O)c3ccc(C)cc3)n2)cc1	-0.501
O=c1[nH]cnc2sc3c(c12)CCN(Cc1ccccc1)C3	0.233
Cc1ccc(-n2nnnc2-c2ccco2)cc1	-0.111
O=C(COC(=O)c1cccs1)c1ccc2c(c1)OCCO2	-0.579
CC(=O)NNc1nc(-c2ccc(NC(C)=O)cc2)cs1	-0.0151
NC(=O)C(Cc1ccccc1)NS(=O)(=O)c1ccc(N2CCCC2=O)cc1 (stereo not drawn)	0.443
S=c1nc[nH]c2c1sc1nc(-c3ccccc3)c3c(c12)CCCC3	7.83 (active)
CCn1c(SCC(=O)NC2CCCCC2C)nnc1-c1ccc(OC)cc1 (stereo not drawn)	0.074
Cc1ccc(Cn2cc(S(=O)(=O)c3ccc(Cl)cc3)c(=O)c3cc(F)ccc32)cc1	-0.041
N#Cc1c(NC(=O)CSc2nc(-c3ccccc3)cc(C(F)(F)F)n2)sc2c1CCC2	0.0217
Cc1ccc(Cn2c(CN3CC(C)OC(C)C3)nc3c2c(=O)[nH]c(=O)n3C)cc1 (stereo not drawn)	0.0226
COc1cc(N2C(=O)c3ccccc3C2=O)c(Cl)cc1C(=O)OCC(=O)NCc1ccco1	0.165
CCc1nnc(NC(=O)CSc2nnc(-c3cccnc3)n2CCc2ccccc2)s1	0.167
O=C(NC(=S)Nc1ccccn1)c1ccco1	1.2
CC(C)CCNC(=O)C(c1cccnc1)N(CCc1ccccc1)C(=O)Cn1nnc2ccccc21 (stereo not drawn)	0.555
COc1cc2c(cc1OC)C(C(=O)NCCN1CCOCC1)C1c3ccccc3CCN1C2=O (stereo not drawn)	-1.12
